Our source for the outcome and AC50 values is PubChem BioAssay (EPA / NIEHS).

Molecules are shown by their SMILES. The source made the active and inactive calls. Rule for the calls: active = hit-call score of the fitted dose curve at least 0.9, where 1 is the maximum; inactive = score below 0.9.

Details in all cases: mRNA level, 48 h; actives raise or lower the signal
Read-out in test [1]: Glutathione S-Transferase (GSTA2), GSTA2 (gene 2939)
As to the kind of experiment: LTEA_HepaRG_GSTA2: Life Technologies and Expression Analysis (LTEA) Assay for Glutathione S-Transferase (GSTA2) using HepaRG (AID 2283497). The essentials:
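Differentiated human HepaRG cells were exposed in duplicate for 48 h in serum-free induction medium, 8 points from 100 uM top in half-log steps, 0.5% DMSO. GSTA2 mRNA was measured by TaqMan qRT-PCR, normalized to ACTB, GAPDH and POLR2A; bidirectional fit versus DMSO.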

Read-out in test [2]: Glutamate-cysteine ligase catalytic (GCLC), GCLC (gene 2729)
As to the kind of experiment: LTEA_HepaRG_GCLC: Life Technologies and Expression Analysis (LTEA) Assay for Glutamate-cysteine ligase catalytic (GCLC) using HepaRG (AID 2283498). In short, it runs like this:
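Differentiated HepaRG cells exposed 48 h in serum-free induction medium, eight-point half-log series topping at 100 uM in 0.5% DMSO, duplicates. GCLC mRNA by qRT-PCR normalized to ACTB, GAPDH and POLR2A, fitted bidirectionally versus DMSO.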

Read-out in test [3]: Glutamate-cysteine ligase regulatory (GCLM), GCLM (gene 2730)
Description: LTEA_HepaRG_GCLM: Life Technologies and Expression Analysis (LTEA) Assay for Glutamate-cysteine ligase regulatory (GCLM) using HepaRG (AID 2283500). The essentials: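 Human liver HepaRG cultures receive test chemicals for 48 hours at up to 100 uM in 0.5% DMSO. GCLM expression is measured by qRT-PCR and analysed for increases or decreases against vehicle.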

Read-out in test [4]: Glutathione S-transferase M3 (GSTM3), GSTM3 (gene 2947)
Description: LTEA_HepaRG_GSTM3: Life Technologies and Expression Analysis (LTEA) Assay for Glutathione S-transferase M3 (GSTM3) using HepaRG (AID 2283501). In short, it runs like this:
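Changes in GSTM3 expression, an oxidative-stress marker, were scored by bidirectional curve fitting against 0.5% DMSO vehicle. Human HepaRG cultures received chemicals for 48 h in duplicate, highest concentration 100 uM with half-log dilutions.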

Read-out in test [5]: Heat shock 70 kDa protein 1 (HSPA1A), gene 3303
As to the kind of experiment: LTEA_HepaRG_HSPA1A: Life Technologies and Expression Analysis (LTEA) Assay for Heat shock 70 kDa protein 1 (HSPA1A) using HepaRG (AID 2283502). The essentials:
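HSPA1A induction in human HepaRG liver cells is measured after 48 h of chemical treatment (100 uM maximum, 0.5% DMSO vehicle). Expression comes from qRT-PCR normalized to endogenous controls.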

Read-out in test [6]: Hypoxia-inducible factor 1-alpha (Homo sapiens) (UniProt Q16665)
Description: LTEA_HepaRG_HIF1A: Life Technologies and Expression Analysis (LTEA) Assay for Hypoxia-inducible factor 1 (HIF1A) Trancription factor using HepaRG (AID 2283503).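 Note: HIF1A transcript by TaqMan qRT-PCR normalized to ACTB GAPDH and POLR2A.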 The essentials:
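HepaRG, 48 h exposure, 8-pt half-log series from 100 uM, 0.5% DMSO vehicle, duplicates. Readout: HIF1A transcript by qRT-PCR (Fluidigm array), housekeeping-normalised. Bidirectional curve fit vs DMSO baseline.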

Read-out in test [7]: 3-Hydroxy-3-Methylglutaryl-CoA Synthase 2 (HMGCS2), HMGCS2 (gene 3158)
As to the kind of experiment: LTEA_HepaRG_HMGCS2: Life Technologies and Expression Analysis (LTEA) Assay for 3-Hydroxy-3-Methylglutaryl-CoA Synthase 2 (HMGCS2) using HepaRG (AID 2283504). In short, it runs like this:
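Expression of HMGCS2 in human HepaRG liver cells is measured by qRT-PCR 48 h after dosing (highest 100 uM, half-log series, 0.5% DMSO). Values come from bidirectional concentration-response fitting with DMSO as baseline.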

Read-out in test [8]: HGF (gene 3082)
Description: LTEA_HepaRG_HGF: Life Technologies and Expression Analysis (LTEA) Assay for Hepatocyte Growth Facto (HGF) using HepaRG (AID 2283505). In short, it runs like this: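 Gain or loss of HGF mRNA in human HepaRG liver cells after 48 h chemical exposure; eight concentrations up to 100 uM with 0.5% DMSO vehicle, quantified by TaqMan qRT-PCR.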

Read-out in test [9]: Insulin Like Growth Factor 1 (IGF1), IGF1 (gene 3479)
Description: LTEA_HepaRG_IGF1: Life Technologies and Expression Analysis (LTEA) Assay for Insulin Like Growth Factor 1 (IGF1) using HepaRG (AID 2283506). The essentials: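 Using human HepaRG liver cells, IGF1 transcript induction or suppression is measured 48 h after dosing across eight concentrations capped at 100 uM. Values derive from bidirectional concentration-response fitting with DMSO as baseline.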

Read-out in test [10]: Insulin-like growth factor-binding protein 1 (IGFBP1), IGFBP1 (gene 3484)
Description: LTEA_HepaRG_IGFBP1: Life Technologies and Expression Analysis (LTEA) Assay for Insulin-like growth factor-binding protein 1 (IGFBP1) using HepaRG (AID 2283508). The essentials:
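mRNA induction or loss was quantified by qRT-PCR after 48 h chemical exposure of human HepaRG cells, with 0.5% DMSO as vehicle and baseline. Concentration-response over eight points up to 100 uM.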

Read-out in test [11]: Interleukin 6 (IL6), IL6 (gene 3569)
As to the kind of experiment: LTEA_HepaRG_IL6: Life Technologies and Expression Analysis (LTEA) Assay for Interleukin 6 (IL6) using HepaRG (AID 2283509). The essentials:
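HepaRG cells exposed in duplicate for 48 h to eight half-log concentrations, top 100 uM, in 0.5% DMSO serum-free induction medium. mRNA measured by qRT-PCR, normalized to ACTB, GAPDH and POLR2A. Bidirectional fit versus DMSO.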

Read-out in test [12]: Interleukin 6 Receptor (IL6R), IL6R (gene 3570)
Description: LTEA_HepaRG_IL6R: Life Technologies and Expression Analysis (LTEA) Assay for Interleukin 6 Receptor (IL6R) using HepaRG (AID 2283510). The essentials: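 Concentration-response in human liver HepaRG cells: eight concentrations from 100 uM downward by half-logs, 48 h exposure, 0.5% DMSO vehicle. IL6R mRNA change measured by qRT-PCR and fitted in both directions relative to vehicle.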

Read-out in test [13]: Potassium channel subfamily K member 1 (KCNK1), KCNK1 (gene 3775)
Description: LTEA_HepaRG_KCNK1: Life Technologies and Expression Analysis (LTEA) Assay for Potassium channel subfamily K member 1 (KCNK1) using HepaRG (AID 2283511). The essentials:
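Differentiated HepaRG cells, 48 h exposure in serum-free induction medium with 0.5% DMSO; 8 concentrations, half-log from 100 uM, duplicate. KCNK1 mRNA by qRT-PCR, normalized to ACTB, GAPDH, POLR2A; bidirectional fit vs DMSO.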

Read-out in test [14]: Keratin 19 (KRT19), KRT19 (gene 3880)
Description: LTEA_HepaRG_KRT19: Life Technologies and Expression Analysis (LTEA) Assay for Keratin 19 (KRT19) using HepaRG (AID 2283512). In short, it runs like this: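 Gene-expression endpoint in the human liver line HepaRG after 48 h exposure to up to 100 uM test chemical with 0.5% DMSO vehicle; KRT19 mRNA by qRT-PCR, analyzed bidirectionally versus DMSO.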

Read-out in test [15]: JUN Transcription Factor, JUN (gene 3725)
Description: LTEA_HepaRG_JUN: Life Technologies and Expression Analysis (LTEA) Assay for JUN Transcription Factor using HepaRG (AID 2283513). In short, it runs like this:
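Human HepaRG liver cells receive test chemicals in 0.5% DMSO for 48 h across an eight-point range topping at 100 uM. Expression changes in JUN are scored in both directions against the DMSO vehicle.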

Read-out in test [16]: Lipase C (LIPC), LIPC (gene 3990)
As to the kind of experiment: LTEA_HepaRG_LIPC: Life Technologies and Expression Analysis (LTEA) Assay for Lipase C (LIPC) using HepaRG (AID 2283514). The essentials:
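HepaRG cells, 48 h after plating, treated in duplicate for 48 h in serum-free induction medium over 8 half-log concentrations from 100 uM, 0.5% DMSO. LIPC mRNA by TaqMan qRT-PCR normalized to ACTB/GAPDH/POLR2A; bidirectional fit versus DMSO.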

Read-out in test [17]: Lipoprotein lipase (LPL), LPL (gene 4023)
Description: LTEA_HepaRG_LPL: Life Technologies and Expression Analysis (LTEA) Assay for Lipoprotein lipase (LPL) using HepaRG (AID 2283515). The essentials: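 Differentiated HepaRG cells, plated 48 h, then exposed 48 h in serum-free induction medium to 8 concentrations (top 100 uM, half-log steps) in 0.5% DMSO, duplicate. LPL mRNA measured by qRT-PCR, normalized to ACTB, GAPDH and POLR2A.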

Read-out in test [18]: MicroRNA 122 (MIR122), gene 406906
Description: LTEA_HepaRG_MIR122: Life Technologies and Expression Analysis (LTEA) Assay for MicroRNA 122 (MIR122) using HepaRG (AID 2283516). Note: the transcript read is the microRNA miR-122. The essentials: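 HepaRG, 48 h exposure, 8-pt half-log from 100 uM, 0.5% DMSO; TaqMan qRT-PCR; bidirectional fit vs DMSO.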

Read-out in test [19]: Intercellular Adhesion Molecule 1 (ICAM1), ICAM1 (gene 3383)
Description: LTEA_HepaRG_ICAM1: Life Technologies and Expression Analysis (LTEA) Assay for Intercellular Adhesion Molecule 1 (ICAM1) using HepaRG (AID 2283507). In short, it runs like this:
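Gain or loss of transcript in HepaRG hepatic cells is quantified by qRT-PCR after 48 h chemical exposure (up to 100 uM, half-log steps), with DMSO as baseline.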

Hypoxia-inducible factor 1-alpha (Homo sapiens), sequence (Q16665 whole entry, looked up): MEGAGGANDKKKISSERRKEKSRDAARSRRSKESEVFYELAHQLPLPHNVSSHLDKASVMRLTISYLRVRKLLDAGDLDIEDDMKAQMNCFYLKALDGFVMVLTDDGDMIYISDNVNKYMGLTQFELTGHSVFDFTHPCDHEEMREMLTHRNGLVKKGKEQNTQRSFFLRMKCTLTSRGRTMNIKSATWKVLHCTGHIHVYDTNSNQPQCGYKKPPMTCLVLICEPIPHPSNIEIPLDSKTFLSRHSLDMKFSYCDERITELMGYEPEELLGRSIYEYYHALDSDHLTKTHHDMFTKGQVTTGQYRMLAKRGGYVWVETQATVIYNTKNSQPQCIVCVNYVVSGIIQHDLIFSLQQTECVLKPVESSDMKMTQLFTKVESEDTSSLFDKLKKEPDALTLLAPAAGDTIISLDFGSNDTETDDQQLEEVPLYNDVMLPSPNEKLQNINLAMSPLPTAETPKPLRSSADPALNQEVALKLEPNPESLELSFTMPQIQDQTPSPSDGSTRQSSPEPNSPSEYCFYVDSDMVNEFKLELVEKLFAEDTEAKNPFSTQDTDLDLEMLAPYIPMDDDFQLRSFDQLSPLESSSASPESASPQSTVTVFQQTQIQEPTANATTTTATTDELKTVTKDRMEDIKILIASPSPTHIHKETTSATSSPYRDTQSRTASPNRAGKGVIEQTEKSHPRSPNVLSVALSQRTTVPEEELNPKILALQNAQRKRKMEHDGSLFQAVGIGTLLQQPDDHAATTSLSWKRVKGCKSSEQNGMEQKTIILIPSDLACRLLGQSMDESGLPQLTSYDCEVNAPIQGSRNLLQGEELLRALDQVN

For `CC=Cc1ccc(O)c(OC)c1`, the molecule was called inactive in test [1], in test [2], in test [3], in test [4], in test [5] and in test [6]. Besides, the molecule was called inactive in [7], in test [8], in [9], in test [10], in test [11] and in [12]. Moreover, the result in [13], in [14], in test [15], in test [16], in test [17] and in [18] was inactive.
Take `c1cc(-c2ccncc2)ccn1`: the molecule was classed as inactive in test [1], in test [2], in [3], in test [4], in test [5] and in test [6]. Besides, the call in [7], in test [8], in test [9], in [19], in [10] and in test [11] was inactive. Moreover, the outcome in [12], in test [13], in test [14], in [15], in test [16] and in [17] was inactive. Moreover, in test [18], the molecule was called inactive.
Usually AC50 stands for the midpoint of the concentration-response curve, whichever way the signal moves. On to `O=c1c(O)c(-c2ccc(O)c(O)c2)oc2cc(O)cc(O)c12`, for which the outcome in test [1], in test [2], in test [3], in [4], in [5] and in test [7] was inactive. For the same molecule, the outcome in test [8], in test [10], in test [11], in [12], in [14] and in [15] was inactive. Moreover, the molecule was classed as inactive in [17] and in test [18]. For the same molecule, the AC50 in test [16] is 80500 nM (active).
Consider `COc1ccc(C)cc1N`, for which the molecule was called inactive in test [1], in test [2], in test [3], in test [4], in test [5] and in test [6]. Moreover, the outcome in [7], in test [8], in test [9], in test [19], in test [10] and in test [11] was inactive. The result in [12], in test [13], in [14], in test [15], in [16] and in test [17] was inactive. The molecule was classed as inactive in test [18].
With `NCC1(Cc2noc(=O)[nH]2)CCCCC1`, the molecule was called inactive in test [1], in [2], in [3], in test [4], in [5] and in test [6]. For the same molecule, the molecule was called inactive in test [7], in [8], in [9], in test [10], in test [11] and in test [12]. The molecule was called inactive in test [13], in test [14], in test [15], in test [16], in test [17] and in test [18].
For the molecule `CN1CCN(Cc2cc(-c3ccc4[nH]c(=O)oc4c3)co2)[C@@H](c2ccc(F)cc2)C1`, the AC50 was 12200 nM (active) in test [1], 50000 nM (active) in [11] and 23900 nM (active) in test [14]. Also, the outcome in test [2], in [3], in [4], in test [5], in [6] and in test [7] was inactive. Also, the molecule was classed as inactive in test [8], in test [9], in test [10], in test [12], in [13] and in test [15]. Besides, the molecule was called inactive in [16], in test [17] and in test [18].
As to `CCOC(=O)C(C)(C)Oc1ccc(Cl)cc1`, the molecule was called inactive in test [1], in [2], in test [3], in test [4], in test [5] and in [8]. Also, the call in test [9], in test [19], in test [10], in test [11], in test [12] and in test [13] was inactive. The molecule was called inactive in test [14], in test [15], in test [16] and in test [17]. In addition, the AC50 in test [7] is 9920 nM (active).
Regarding `COCCOCCOC`, the call in test [1], in test [5], in test [7], in [9], in test [11] and in test [12] was inactive. In addition, the molecule was called inactive in [13], in test [14] and in test [18]. The AC50 in [2] was 2100 nM (active); in test [3], 925 nM (active); in [4], 2140 nM (active); in test [6] it was 9920 nM (active); in test [8], 1500 nM (active); in [10] it was 683 nM (active). Besides, the AC50 in [15] is 582 nM (active); in [16], 983 nM (active); in [17], 1210 nM (active).
